Source: the supplement of paper PMC6555819

Test system: RARg homodimer (NR concentration 270 nM)
Assay: PBM binding z-score (relative to random genomic background probes); higher = stronger binding; sequences stand for … in GC…GCGATTGACAGCGTAGAATGAAGG
Method in brief: (§1)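 Ligand-free nuclear receptor dimers were applied to custom Agilent 4×180K protein-binding microarrays whose double-stranded probes carried direct-repeat seeds, single-nucleotide variants, half-site ablations and random human genomic background sequences in 34-nt variable regions. Incubation lasted 1 h. Binding z-scores were computed against the random background probes from regression-normalized fluorescence.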

| Sequence | PBM binding z-score |
| --- | --- |
| TCTCGGAGGACATGAAGGTCAGAGCTTTCCAGAG | 2.57 |
| GGAACCAGGGCAAAGTTGATAGCATCTGTCGACG | 1.41 |
| CGTCCAAGGTCAATGCTAGGTCAGTGAAAGCATT | 6.83 |
| CAAACTACGTCACCGGAAGGTCAAAGTCCGCATG | 2.91 |
| TCTAGCAGGCCAGATGGTCACTCAAGAGGTACGG | 0.0188 |
| AGAATGAGGTTACCAAAGATCAGGGCAACGCTTG | 1.97 |
| GCTCGGAGGACAAGGTCAGAGCCTTGTCCGTAGA | 3.39 |
| GCTACTGGGGCAAAGCAGGTTACCATAAGGTTGG | 0.791 |
| TCTATTAGTTGACGGGCAACCGACGAGTCCGTTT | -0.0135 |
| TCACACAGGTGAAGGTAACTCAGGTACGCAGTCG | 0.701 |
| TCATATAGGTAAAAGGAGAAAGTCGGTGTGGTAA | 0.123 |
| ATCTCTAGGGAAAAGTTCAGTGAATCCCGAGGAT | 1.69 |
| CGTCCACGGTCAAGGTCAGTGAAAGAGACTCGAA | 5.01 |
| CCTCCAAGGTCAATGCTAGGTCAGTGAAAGCATT | 6.33 |
| CCAGACAGGTGAGAAGGTAACACAGCCTCGATTA | 0.833 |
| TAGCCTAGGTCAAGGGCCAGTATACCACGCGAAC | 4.75 |
| CCTAGTTGGTCAGAAGGTCACACACCGGATATGA | 4.38 |
| CGTCAAAATTCAACTAAGGTAACGTAAAGCACGC | 0.586 |
| ATCTCTAGGTAAAGTTCAGTGATAGATCGATAGA | 2.58 |
| TCTTGTAAATCAGCAGGTTAAGAAAGCTGGCCAA | -0.347 |

| Sequence | PBM binding z-score |
| --- | --- |
| ATACCAAGGTGACCGTGAGGTCGTTGATACTAAC | 1.96 |
| CTACCCAGGTGAACAAGGTCGTTGATTACTATTC | 0.941 |
| AGAAGGAGGTTATACGTAGATCAGGGAAGAAAGT | 1.11 |
| CCTACTGGGCCACGCAAGGTCATTGATTCAGTGA | 2.61 |
| GTACCAAGGTGAATAGGTTGTTGATGAGTAGGCG | 0.763 |
| TCATATAGGTAATACAGGTGAAAGCCGGCATCTA | 0.815 |
| CCGACTGGGGCATAAGGTCACCATAAGCCAGCCC | 4.18 |
| TGAATGAGGTTCAAGATCAGGGAACGTGGCGTCG | 0.706 |
| CGTCAAAGTTCAACTAAGGAAACGTAAAGCACGC | 6.45 |
| AGAACGAGGGCACGCTGATTTGATAGCAGAGTAG | 1.92 |
| CGTCAAAGTTCAAGGTAACGTACCAGAAAGCAGC | 6.14 |
| TAGCCTAGGGCATGCGGGCCAGTATAGTGTCGGC | 0.455 |
| TCTTGTAGAGCAAAGGTTAAGAAAGCCGAAGCCT | 0.586 |
| CCGACTGGGGCAAGGTTACCTTAACGCACAGCCA | 1.11 |
| CCAGACAGGTGAGAAGGTCACTCAGCCTCGATTA | 3.85 |
| CCTACTGGGCCCTTCAGAGGTCATTGATCATATG | 2.24 |
| CCTGGTAGGTCATGGTCAGCTAATCTACAGTATG | 4.8 |
| CCTTACGGGACACTGACAGGTTATAGCATTTGGA | 0.903 |
| TCGAGTAGGTTACCAATGGGGCATTCACCTTTCT | 0.58 |
| ACTTACGGGTCAACGAGGTTATTGCACGCGTATA | 4.9 |

Test system: RXRa DBDmut IVT, anti-RXR (DBD mutation: RXRa K156A/R161A, NR concentration 90 nM)
Assay: as above
Method in brief: as §1

| Sequence | PBM binding z-score |
| --- | --- |
| TCTCGGAGGACATGAAGGTCAGAGCTTTCCAGAG | 0.811 |
| GGAACCAGGGCAAAGTTGATAGCATCTGTCGACG | 1.03 |
| CGTCCAAGGTCAATGCTAGGTCAGTGAAAGCATT | 3.85 |
| CAAACTACGTCACCGGAAGGTCAAAGTCCGCATG | 0.765 |
| TCTAGCAGGCCAGATGGTCACTCAAGAGGTACGG | -0.141 |
| AGAATGAGGTTACCAAAGATCAGGGCAACGCTTG | 1.14 |
| GCTCGGAGGACAAGGTCAGAGCCTTGTCCGTAGA | 0.219 |
| GCTACTGGGGCAAAGCAGGTTACCATAAGGTTGG | 0.0265 |
| TCTATTAGTTGACGGGCAACCGACGAGTCCGTTT | 1.46 |
| TCACACAGGTGAAGGTAACTCAGGTACGCAGTCG | 0.879 |
| TCATATAGGTAAAAGGAGAAAGTCGGTGTGGTAA | 1.49 |
| ATCTCTAGGGAAAAGTTCAGTGAATCCCGAGGAT | 0.323 |
| CGTCCACGGTCAAGGTCAGTGAAAGAGACTCGAA | 0.716 |
| CCTCCAAGGTCAATGCTAGGTCAGTGAAAGCATT | 3.35 |
| CCAGACAGGTGAGAAGGTAACACAGCCTCGATTA | 0.148 |
| TAGCCTAGGTCAAGGGCCAGTATACCACGCGAAC | 0.34 |
| CCTAGTTGGTCAGAAGGTCACACACCGGATATGA | 0.926 |
| CGTCAAAATTCAACTAAGGTAACGTAAAGCACGC | 0.407 |
| ATCTCTAGGTAAAGTTCAGTGATAGATCGATAGA | 1.56 |
| TCTTGTAAATCAGCAGGTTAAGAAAGCTGGCCAA | 0.924 |

| Sequence | PBM binding z-score |
| --- | --- |
| ATACCAAGGTGACCGTGAGGTCGTTGATACTAAC | 0.82 |
| CTACCCAGGTGAACAAGGTCGTTGATTACTATTC | 0.701 |
| AGAAGGAGGTTATACGTAGATCAGGGAAGAAAGT | 0.234 |
| CCTACTGGGCCACGCAAGGTCATTGATTCAGTGA | 0.396 |
| GTACCAAGGTGAATAGGTTGTTGATGAGTAGGCG | 0.247 |
| TCATATAGGTAATACAGGTGAAAGCCGGCATCTA | 1.69 |
| CCGACTGGGGCATAAGGTCACCATAAGCCAGCCC | 0.204 |
| TGAATGAGGTTCAAGATCAGGGAACGTGGCGTCG | 2.14 |
| CGTCAAAGTTCAACTAAGGAAACGTAAAGCACGC | 4.6 |
| AGAACGAGGGCACGCTGATTTGATAGCAGAGTAG | 1.63 |
| CGTCAAAGTTCAAGGTAACGTACCAGAAAGCAGC | 4.5 |
| TAGCCTAGGGCATGCGGGCCAGTATAGTGTCGGC | -1.55 |
| TCTTGTAGAGCAAAGGTTAAGAAAGCCGAAGCCT | -0.181 |
| CCGACTGGGGCAAGGTTACCTTAACGCACAGCCA | -0.49 |
| CCAGACAGGTGAGAAGGTCACTCAGCCTCGATTA | 0.8 |
| CCTACTGGGCCCTTCAGAGGTCATTGATCATATG | -0.326 |
| CCTGGTAGGTCATGGTCAGCTAATCTACAGTATG | 0.728 |
| CCTTACGGGACACTGACAGGTTATAGCATTTGGA | 0.645 |
| TCGAGTAGGTTACCAATGGGGCATTCACCTTTCT | 0.49 |
| ACTTACGGGTCAACGAGGTTATTGCACGCGTATA | 3.01 |
